The values below come from PubChem BioAssay (Tox21).

Inconclusive results are not listed. Unmarked numbers belong to inactive results. Calls come from the whole dose curve; as a rule, active = well fitted inhibition curve with a large enough effect in the signal ratio in the repeat runs (not every such curve was filed as active); inconclusive = weak or mixed curves, or effect the other way; inactive = no such curve, though single readings can be large or run the other way; the % refers to the signal ratio.
% is set by controls: 0 for no effect and ±100 for the full control effect.

Sequence of Estrogen receptor beta (Homo sapiens) (Q92731 whole entry, looked up): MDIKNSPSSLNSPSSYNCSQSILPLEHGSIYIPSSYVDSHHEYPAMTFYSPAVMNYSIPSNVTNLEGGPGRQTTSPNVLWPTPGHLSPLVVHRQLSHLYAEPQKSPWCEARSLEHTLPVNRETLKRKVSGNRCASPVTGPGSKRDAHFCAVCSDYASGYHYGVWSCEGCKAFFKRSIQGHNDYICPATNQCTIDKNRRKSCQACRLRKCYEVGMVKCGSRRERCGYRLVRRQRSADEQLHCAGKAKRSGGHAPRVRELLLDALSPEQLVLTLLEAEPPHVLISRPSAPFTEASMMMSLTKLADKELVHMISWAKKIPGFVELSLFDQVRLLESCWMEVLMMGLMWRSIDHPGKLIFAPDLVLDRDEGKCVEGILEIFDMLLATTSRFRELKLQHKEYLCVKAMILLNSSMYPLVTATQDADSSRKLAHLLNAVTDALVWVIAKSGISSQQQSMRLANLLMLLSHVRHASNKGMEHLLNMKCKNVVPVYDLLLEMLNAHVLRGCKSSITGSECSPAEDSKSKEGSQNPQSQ

In the test the target is Estrogen receptor beta (Homo sapiens) (UniProt Q92731). Briefly: qHTS assay to identify small molecule antagonists of the estrogen receptor beta (ER-beta) signaling pathway (AID 1259378). The conditions noted are these: ER-beta-UAS-bla HEK293T, beta-lactamase FRET ratio, 16 h; series mostly up to 92.4 µM; activity, negative = inhibition: at the top concentration. An excerpt:
National Center for Advancing Translational Sciences [NCATS]
NIH Chemical Genomics Center [NCGC]
U.S. Environmental Protection Agency [EPA]
National Institutes of Environmental Health Sciences [NIEHS]
National Toxicology Program [NTP]
U.S. Food and Drug Administration [FDA]
Estrogen receptor (ER), a nuclear hormone receptor, plays an important role in development, metabolic homeostasis and reproduction. Two subtypes of ER, ER-alpha and ER-beta, have similar expression patterns with some uniqueness in both types. Endocrine disrupting chemicals (EDCs) and their interactions with steroid hormone receptors like ER causes disruption of normal endocrine function. To identify the compounds that inhibit ER signaling, an ER-beta-UAS-bla GripTite cell line (Life Technologies, Madison, WI, USA) containing a beta-lactamase reporter gene under the control of an UAS response element was used to screen Tox21 10K compound library.
Tox21 Assay Protocol Summary:
ER-beta-UAS-bla HEK293T cells were dispensed at 2,000 cells/4 uL of assay medium containing 2% charcoal stripped FBS per well into black wall/clear-bottom 1536-well plates using a Multidrop Combi (ThermoFisher Scientific, Waltham, MA) dispenser. After the assay plates were incubated at a 37C and 5% CO2 for 6 hr, 23 nL of compounds dissolved in DMSO, positive controls or DMSO only was transferred to the assay plate by a Pintool station (Kalypsys, San Diego, CA), followed by addition of 1 uL (1nM as final concentration) of 17-beta-estradiol (E2) in assay medium using a BioRAPTR FRD (Flying Reagent Dispenser, Aurora Discovery, San Diego, CA). The plates were incubated at 37C and 5% CO2 for 16 hr. Then 1 uL of LiveBLAzerTM B/G FRET substrate was added using a Flying Reagent Dispenser, the plates were incubated at room temperature for 2 hours, and fluorescence intensity was measured by an Envision plate reader (PerkinElmer, Shelton, CT).
For orientation: qHTS replaces the single test concentration by a dilution series.
For the compound `CCOC(=O)CCc1ccccc1`, the “activity, negative = inhibition” value is 4.06%.

On to `Cc1ccccc1OCC1CO1` (stereo not given), for which the “activity, negative = inhibition” value was 8.98%.

Take `COc1cccc2sc(N)nc12`: the “activity, negative = inhibition” value was -0.781%.

Consider `CC1(N)CCC(C(C)(C)N)CC1` (stereo not given), for which the “activity, negative = inhibition” value is -21.1%.

In the case of `C=CCOCC(O)CCl` (stereo not given), the “activity, negative = inhibition” value was 5.25%.

Take `CCOC(=O)CCCCCCCCC(=O)OCC`: the “activity, negative = inhibition” value is -1.54%.

Regarding `CC(C)CCC(=O)CCC(C)C`, the “activity, negative = inhibition” value was 11%.

Take `CC(=O)OC(C)c1ccccc1` (stereo not given): the “activity, negative = inhibition” value is 2.85%.

With `COCCOCCOCCOC`, the “activity, negative = inhibition” value was 4.27%.

`O=C(/C=C/c1ccccc1)NCCO`: the “activity, negative = inhibition” value was 1.72% [at 42.5 µM].

Take `Cc1ccccc1C(=O)N1CC/C(=N\OS(=O)(=O)O)c2ccc(Cl)cc21`: the “activity, negative = inhibition” value was -3.36% [at 42.5 µM].

In the case of `CCc1nccnc1C`, the “activity, negative = inhibition” value was 4.67%.

Regarding `Cn1c(=O)c2c(ncn2CC2OCCO2)n(C)c1=O`, the “activity, negative = inhibition” value is 5.34% [at 42.5 µM].

For the compound `CN(C)CCCNCCC#N`, the “activity, negative = inhibition” value was 1.36%.

As to `CCCO`, the “activity, negative = inhibition” value is 5.14%.

`NS(=O)(=O)c1cc2c(cc1Cl)NC(C(Cl)Cl)NS2(=O)=O` (stereo not given): the “activity, negative = inhibition” value was 10.6% [at 42.5 µM].

For `O=S(=O)(O)c1cc(O)ccc1O`, the “activity, negative = inhibition” value was 13%.

On to `CCCCC[Si](OCC)(OCC)OCC`, for which the “activity, negative = inhibition” value was 2.35%.

For `COc1cc2c(Nc3ccc(Br)cc3F)ncnc2cc1OCC1CCN(C)CC1`, the “activity, negative = inhibition” value is 24.3% [at 42.5 µM].

Turning to `C[C@H](CCC(=O)NCC(=O)O)[C@H]1CC[C@H]2[C@@H]3[C@H](O)C[C@@H]4C[C@H](O)CC[C@]4(C)[C@H]3C[C@H](O)[C@]12C`, the “activity, negative = inhibition” value was 0.605%.

Turning to `NS(=O)(=O)c1ccc(Cl)c(S(N)(=O)=O)c1`, the “activity, negative = inhibition” value is 12.3% [at 42.5 µM].

On to `C=CCOc1cc(Cl)ccc1C(=O)NCCN(CC)CC`, for which the “activity, negative = inhibition” value is -13.1% [at 42.5 µM].

Take `CC(C)SCc1ccco1`: the “activity, negative = inhibition” value was -1.11% [at 42.5 µM].

In the case of `COC(OC)C(C)c1ccccc1` (stereo not given), the “activity, negative = inhibition” value is 0.505%.

For the compound `CCCOC(=O)CCCCC(=O)OCCC`, the “activity, negative = inhibition” value was -3.25%.

On to `O=C1NC2NC(=O)NC2N1` (stereo not given), for which the “activity, negative = inhibition” value was 6.95%.

`CCCCCC1Nc2cc(C(F)(F)F)c(S(N)(=O)=O)cc2S(=O)(=O)N1` (stereo not given): the “activity, negative = inhibition” value is 0.63% [at 42.5 µM].

As for `CC1CCC(C(C)(C)S)C(=O)C1` (stereo not given), the “activity, negative = inhibition” value was -4.2%.

As for `CC(C)(CO)[C@@H](O)C(=O)NCCCO`, the “activity, negative = inhibition” value was -5.3% [at 42.5 µM].

As for `COc1ccc(OC)c(NC(=O)CC(C)=O)c1`, the “activity, negative = inhibition” value is 4.86%.

Take `CCOC(=O)C(C)(C)C`: the “activity, negative = inhibition” value is -1.04%.

On to `CCC(C)N` (stereo not given), for which the “activity, negative = inhibition” value was 16.3%.

As to `CC(C)(C)NCCO`, the “activity, negative = inhibition” value was -2%.

For `O=C(O)c1ccc(OCCN2CCCCC2)cc1`, the “activity, negative = inhibition” value was 16.3% [at 42.5 µM].

With `CCNC(=O)/C=C/c1cccc(Br)c1`, the “activity, negative = inhibition” value was -3.17% [at 42.5 µM].

Regarding `C[C@@H]1C[C@H]2[C@@H]3C[C@H](F)C4=CC(=O)C=C[C@]4(C)[C@@]3(F)[C@@H](O)C[C@]2(C)[C@@]1(O)C(=O)CO`, the “activity, negative = inhibition” value was -17% [at 42.5 µM].

Turning to `COc1ccc(/C=N/NC(=O)c2ccncc2)cc1OC`, the “activity, negative = inhibition” value was 3.67% [at 42.5 µM].

For `Nc1ccc(C(=O)OCC(O)CO)cc1` (stereo not given), the “activity, negative = inhibition” value is 6.44% [at 42.5 µM].

Turning to `CO/N=C(/C(=O)N[C@@H]1C(=O)N2C(C(=O)O)=C(Cn3nnc(C)n3)CS[C@H]12)c1csc(N)n1`, the “activity, negative = inhibition” value was 3.69% [at 42.5 µM].

Regarding `CCCCCCCCCCCCCC(=O)OC`, the “activity, negative = inhibition” value is 14.5%.
